# Laboratory results as given in the supplement of paper PMC6555819.
# How the values were obtained:
# Assay in all cases: PBM binding z-score (relative to random genomic background probes); higher = stronger binding; sequences stand for … in GC…GCGATTGACAGCGTAGAATGAAGG
# [1] = test system: PPARg:RXRa DBDmut IVT, anti-RXR (DBD mutation: RXRa K156A/R161A, NR concentration 270 nM, RXRa partner concentration 90 nM)
# Procedure, shortened: (§1)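 On custom Agilent 4×180K arrays, double-stranded probes with 34-nt variable regions carried direct-repeat seeds, single-nucleotide variants, half-site ablations or random human genomic background. Ligand-free nuclear receptor dimers were applied for 1 h, and binding was read with antibodies against each partner (one per run). Binding z-scores come from regression-normalized fluorescence, with the random background probes as reference.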
# [2] = test system: PPARg:RXRa IVT, anti-PPARg (NR concentration 270 nM, RXRa partner concentration 90 nM)
# Procedure, shortened: as §1
# [3] = test system: PPARg DBDmut:RXRa IVT, anti-PPARg (DBD mutation: PPARg1 K132A/R137A, NR concentration 270 nM, RXRa partner concentration 90 nM)
# Procedure, shortened: as §1
# [4] = test system: PPARg DBDmut IVT, anti-PPARg (DBD mutation: PPARg1 K132A/R137A, NR concentration 270 nM)
# Procedure, shortened: as §1
# [5] = test system: PPARg homodimer (NR concentration 180 nM)
# Procedure, shortened: as §1
# [6] = test system: PXR:RXRa (NR concentration 270 nM, RXRa partner concentration 90 nM)
# Procedure, shortened: as §1
# [7] = test system: PXR homodimer (NR concentration 270 nM)
# Procedure, shortened: as §1
# [8] = test system: RARa:RXR (NR concentration 270 nM, RXRa partner concentration 90 nM)
# Procedure, shortened: as §1
# [9] = test system: RARa homodimer (NR concentration 270 nM)
# Procedure, shortened: as §1
# [10] = test system: RARb:RXRa (NR concentration 270 nM, RXRa partner concentration 90 nM)
# Procedure, shortened: as §1
# [11] = test system: RARb homodimer (NR concentration 270 nM)
# Procedure, shortened: as §1
# [12] = test system: RARg:RXRa (NR concentration 270 nM, RXRa partner concentration 90 nM)
# Procedure, shortened: as §1
# [13] = test system: RARg homodimer (NR concentration 270 nM)
# Procedure, shortened: as §1
# [14] = test system: RXRa DBDmut IVT, anti-RXR (DBD mutation: RXRa K156A/R161A, NR concentration 90 nM)
# Procedure, shortened: as §1
# [15] = test system: RXRa homodimer (NR concentration 180 nM)
# Procedure, shortened: as §1
# [16] = test system: THRa:RXRa (NR concentration 90 nM, RXRa partner concentration 90 nM)
# Procedure, shortened: as §1
# [17] = test system: THRa homodimer (NR concentration 90 nM)
# Procedure, shortened: as §1
# [18] = test system: VDR homodimer (NR concentration 270 nM)
# Procedure, shortened: as §1
Sequence,PBM binding z-score [1],PBM binding z-score [2],PBM binding z-score [3],PBM binding z-score [4],PBM binding z-score [5],PBM binding z-score [6],PBM binding z-score [7],PBM binding z-score [8],PBM binding z-score [9],PBM binding z-score [10],PBM binding z-score [11],PBM binding z-score [12],PBM binding z-score [13],PBM binding z-score [14],PBM binding z-score [15],PBM binding z-score [16],PBM binding z-score [17],PBM binding z-score [18]
CAAACTAGGTCACGAACGGTCAAAGTCGAATGAC,8.77,9.13,8.12,6.44,4.03,3.71,0.663,4.05,2.03,4.7,4.43,5.69,6.24,1.66,4.56,4.08,1.74,1.44
CCGACTGGGGCAAAGGTTAGCATACTCAGTACGA,4.94,4.9,-0.151,-1.37,1.58,1.47,-0.542,2.78,-0.0647,1.99,1.56,2.76,1.55,0.057,2.79,0.962,-0.171,-0.381
CCTAGAAGGCCAGGGTCACTCAAGCATTTCGCTT,0.376,0.709,-1.14,-1.39,1.89,2.81,0.284,3.21,1.23,3.06,3.02,3.47,3.15,0.637,3.9,2.96,1.16,2.13
GCGACTGGGGCAATGCAGGTTACCATAAGGTTGG,4.37,4.53,-0.0887,-0.128,0.0203,0.548,-0.5,0.919,-0.465,0.959,1.14,0.631,0.677,-0.584,0.553,2.56,-0.0652,-0.0846
TTACCAAGGTGAGCTGAGGTCCTTGATCCAACTC,0.555,1.8,-0.248,-1.12,-0.702,1.26,-0.737,0.613,-1.39,1.04,0.469,0.18,0.227,-0.639,0.399,3.79,0.733,-0.397
CGAGCGAGGGCATGAGTTGATAGCAAATGCCGAT,0.598,0.064,-0.548,-1,-0.175,0.544,-0.137,0.536,-0.541,2.03,0.657,1.14,1.22,2.15,1.19,0.963,-0.509,1.46
TCGCGGAGGACACGAAAGGTCAGAGCTCGACATC,0.791,1.5,0.00207,-0.746,2.36,3.97,0.407,4.24,1.04,4.03,4.42,4.79,5.1,0.362,3.86,3.6,0.956,0.898
CAAACTAGGTCAATGTCAAAGTCGGTTTGTGCCA,8.51,8.59,5.32,4.74,2.82,1.39,-0.00687,2.11,0.756,3.86,3.06,3.43,4.16,1.94,2.36,2.56,0.861,1.28
ATCGAAAGGTCGACGAGGTGCGTATACACCGTTT,0.356,1.41,0.639,-0.109,1.06,3.37,-0.325,2.45,-0.212,3.79,2.58,3.76,3.9,0.716,4,2.46,-0.328,0.77
TCTTGTAGATCAAAGGTTAAGAAGGCCGAAGCCT,2.13,4.06,0.462,0.582,0.29,2.19,0.104,3.33,-0.0225,1.98,1.58,1.95,0.702,0.627,3.37,1.51,-0.402,0.0638
CCTATTTGGTCAAGGTCACACACGCTATAGGTAC,2.33,3.67,1.27,1.25,3.05,4.1,2.06,4.39,2.51,4.3,4.51,4.63,4.57,2.35,4.55,4.2,4.49,3.03
GCTACAGGGTCAGCTAGAGGCCAGAGTATGGAAA,1.26,1.75,-0.627,-0.389,1.43,3.1,-0.36,4,-0.208,4.32,3.3,6.74,5.02,1.48,4.32,3.23,0.349,0.386
TCATATTGGTAAAGGTGAAAGTCGAACGATATGA,1.58,1.69,0.994,1.2,1.15,0.712,-0.162,1.25,0.406,1.94,1.33,1.28,0.994,0.405,1.79,1.08,-0.164,-0.179
CAAACTAGATCACCGGAAGGTCAAAGTCCGCATG,3.34,3.13,0.538,0.366,2.31,3.54,1.53,3.99,1.63,3.21,4.03,4.08,2.88,0.674,3.47,2.76,1.06,2.12
TCTCGGATGACACGAAGGTCAGAGCTTTCCAGAG,1.37,0.539,-0.684,-0.814,0.961,1.62,0.0323,2.3,-0.214,2.55,3.15,2.66,2.31,0.542,2.48,1.68,0.229,0.13
